Screens deposited in PubChem by several laboratories.
This is a sample that favours compounds with a hit; in the whole collection about 4.6% have one here.
CF NFkB inh: inhibitors of cystic fibrosis induced NF-kB; inhibition, % at 5 µM; hit rate 0.86% among 360,000; KKLEB NF-kB-GFP reporter, PAF-induced, GFP fluorescence overnight; AID 588850;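 active means at least 50% inhibition at 5 µM, scaled per plate between neutral and stimulator controls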;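 further: PAF is a Pseudomonas aeruginosa culture filtrate used as stimulus; plate controls were PAF-stimulated DMSO wells for no effect and unstimulated DMSO wells for full effect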
KKLEB tox: CF airway cell cytotoxicity counter-screen. activity change (cytotoxicity), % at 5 µM. KKLEB CF airway cells viability, ATPlite luminescence, overnight; hits give low values; cells stimulated with P. aeruginosa culture filtrate. AID 602141. hit rate 0.36% among 360,000;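 active means corrected activity change at or below -50% at 5 µM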
ABHD5-PLIN5 inh: inhibitors of human ABHD5-perilipin-5 interaction. Q00G26+Q8WTS1. Split G. princeps luciferase complementation, luminescence, 4 h. inhibition, % at 4 µM. hit rate 0.78% among 360,000. AID 602281;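 active means inhibition above the mean inhibition across every tested compound plus 3 SD, cut at about 22% in these data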;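 further: 0% = DMSO only wells and the 100% control is not disclosed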
Target sequence (Q00G26 whole entry, looked up): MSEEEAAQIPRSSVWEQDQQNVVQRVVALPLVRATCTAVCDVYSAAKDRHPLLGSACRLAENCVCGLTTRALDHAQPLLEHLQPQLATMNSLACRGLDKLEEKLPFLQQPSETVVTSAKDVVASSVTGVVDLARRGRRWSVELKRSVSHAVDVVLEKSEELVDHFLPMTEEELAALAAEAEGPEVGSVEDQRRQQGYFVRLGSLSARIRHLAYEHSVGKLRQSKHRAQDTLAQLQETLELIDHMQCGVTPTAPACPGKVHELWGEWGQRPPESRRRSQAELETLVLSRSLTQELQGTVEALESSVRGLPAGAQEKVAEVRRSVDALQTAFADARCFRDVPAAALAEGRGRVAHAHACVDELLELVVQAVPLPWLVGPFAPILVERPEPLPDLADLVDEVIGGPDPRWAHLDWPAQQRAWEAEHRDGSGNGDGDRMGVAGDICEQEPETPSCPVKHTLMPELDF
Target sequence (Q8WTS1 whole entry, looked up): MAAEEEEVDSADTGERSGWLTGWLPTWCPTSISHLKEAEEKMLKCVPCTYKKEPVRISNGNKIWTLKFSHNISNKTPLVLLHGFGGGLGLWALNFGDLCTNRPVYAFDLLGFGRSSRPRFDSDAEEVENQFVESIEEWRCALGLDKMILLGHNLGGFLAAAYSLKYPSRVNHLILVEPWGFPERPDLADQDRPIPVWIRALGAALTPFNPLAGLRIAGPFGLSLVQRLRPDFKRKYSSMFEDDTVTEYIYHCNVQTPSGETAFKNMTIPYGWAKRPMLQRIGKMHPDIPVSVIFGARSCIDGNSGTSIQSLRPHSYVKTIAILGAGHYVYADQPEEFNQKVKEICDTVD
Mdm2 MdmX PPI: human Mdm2/MdmX binding inhibition. O15151+Q00987. SaOS-2 split-luciferase Mdm2/MdmX complementation, luminescence. inhibition, % at 8 µM. hit rate 3% among 330,000;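 active means inhibition of at least 50% at 8 µM in the primary screen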
Peg3 promoter: inhibitors of Peg3 promoter; inhibition, % at 20 µM; AID 588405; HeLa PEG-Prom luciferase reporter, luminescence, overnight; hit rate 1.7% among 360,000;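 active means inhibition of at least 50% at 20 µM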
HIF-2a inh: blocks HIF-2a reporter activity | AID 624352 | inhibition, % at 18.8 µM | hit rate 0.72% among 360,000 | 786-0 RCC cells HIF-2a reporter, luciferase luminescence, overnight;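 active means inhibition of the luminescence signal of 40% or more relative to plate controls, in a single-dose primary screen at 18.75 µM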
Starred values were filed as active, the others as inactive; / = not tested or not shown.

SMILES	CF NFkB inh	KKLEB tox	ABHD5-PLIN5 inh	Mdm2 MdmX PPI	Peg3 promoter	HIF-2a inh
CN(C)/C=C(\C=N\OCc1ccc(Cl)cc1Cl)C(=O)Nc1ccc(Cl)c(Cl)c1	56*	-60*	-2	5	11	6
O=C(OCC(=O)c1c[nH]c2ccccc12)c1ccc(F)c(S(=O)(=O)N2CCOCC2)c1	7	-10	-3	/	1	9
COc1ccc(N2CCN(C(=O)Cc3ccc(Br)cc3)CC2)cc1	7	-1	4	4	6	9
O=C(Nc1ccc(NC(=O)c2cc3ccccc3o2)cc1)c1ccco1	-12	6	0	-23	63*	-48
CC(C)(CNC(=O)c1ccc(-c2cccc(C(F)(F)F)c2)o1)N1CCOCC1	-5	10	2	-7	17	1
CCCCCOc1ccc(CSC(=N)N)cc1[N+](=O)[O-]	-4	10	6	12	107*	-121
Cc1ccc(-n2c(-c3ccc(Br)cc3)c[n+]3c2CCc2ccc4cccnc4c2-3)cc1	20	-52*	20	/	64*	10
CCn1c(/N=C/c2ccccc2NS(=O)(=O)c2ccc(C)cc2)nc2ccccc21	61*	-16	3	/	24	14
CCCC1OC(c2cc3c(cc2Cl)OCO3)OCC1CC (stereo not drawn)	27	11	0	/	7	7
CC(C)CCCCCCCCCCCCC(=O)NCC(=O)NC1C(C)OC(Nc2ncnc3nc[nH]c23)C(O)C1O (stereo not drawn)	83*	-17	5	/	100*	79*
CC(=NNC(=O)CSc1nc2ccccc2o1)c1ccco1	8	-16	-8	-96	-221	-227
O=[N+]([O-])c1cccc2nc3ccccc3c(NCCCn3ccnc3[N+](=O)[O-])c12	-139	-13	-11	/	99*	-9
COc1cc(SC#N)ccc1N=Cc1c(C)[nH]n(-c2ccc(Cl)cc2)c1=O	-13	9	-24	23	56*	12
O=C(COC(=O)c1ccc([N+](=O)[O-])cc1)Nc1cccnc1Cl	-28	26	6	17	12	17
CC(C)CCNC(=O)C(c1ccc(O)cc1)N(Cc1cccs1)C(=O)C1COc2ccccc2O1 (stereo not drawn)	5	-3	-4	32	51*	-8
CC1CCCC(NC(=O)CN2C(=O)NC(c3ccccc3)(c3ccccc3)C2=O)C1C (stereo not drawn)	-16	28	-2	-4	7	12
NC(c1ccccc1)c1csc(NC(=O)Nc2ccc(OC(F)(F)F)cc2)n1 (stereo not drawn)	22	-7	-4	/	105*	-1
C=CCc1cc(C(=O)N2CCCCC2)ccc1O	51*	-6	4	23	-6	12
COc1ccc2c(-c3cc4ccc(OCc5ccc(F)cc5)cc4oc3=O)cc(=O)oc2c1	15	-25	3	/	76*	-41
COc1ccc(Cl)cc1-c1cc(C(=O)NCc2cccc(C(F)(F)F)c2)[nH]n1	-42	11	-5	/	-2	-7
CCC(C)(C)n1nnnc1CN(Cc1ccco1)Cc1cc2cc3c(cc2[nH]c1=O)OCO3	8	-1	23*	47	9	12
O=C(/C=C/c1cccc([N+](=O)[O-])c1)NCc1ccc2c(c1)OCO2	-4	-1	-2	3	7	6
CC(=O)Oc1ccc(Cn2c(C)c(C(=O)NCc3cccc(C(F)(F)F)c3)sc2=O)cc1	12	0	-5	/	23	13
OC[C@@H]1CN(Cc2cccs2)C[C@H](n2cnc3c(N4CCCC4)ncnc32)O1	-8	-13	1	/	9	15
O=C(/C=C/c1ccc(F)cc1)Nc1cc(S(=O)(=O)N2CCOCC2)ccc1N1CCCC1	-24	19	7	24	-5	6
SMILES	CF NFkB inh	KKLEB tox	ABHD5-PLIN5 inh	Mdm2 MdmX PPI	Peg3 promoter	HIF-2a inh
COc1ccc(C(=O)Nc2nc3cc4c(cc3s2)OCO4)c(OC)c1	49	-54*	0	4	-204	-308
NCCOc1ccc(C23CC4CC(CC(C4)C2)C3)cc1	40	-29	7	30	101*	-87
Cc1ccc(-n2c3nc(=O)[nH]c(=O)c-3cc3cc([N+](=O)[O-])ccc32)cc1C	-3	-15	2	40	74*	29
CCc1ccc(N(CC)C(=O)c2cn(C)c(=O)c3ccccc23)cc1	18	-10	8	29	-1	14
Cc1ccc(S(=O)(=O)/N=C2\C=C(NS(=O)(=O)c3ccccc3)C(=O)c3ccccc32)c(C)c1	78*	-6	-5	/	-15	-5
COc1ccc(NC(=O)C2(C)Cc3c(-c4ccc(N(C)C)cc4)ccnc3O2)cc1OC (stereo not drawn)	-8	1	7	/	18	8
CCC1(c2ccccc2)SCC(c2ccccc2)=NC1=O (stereo not drawn)	-8	8	-9	/	26	-1
CCOC(=O)/C=C/C(=O)Nc1cccc([N+](=O)[O-])c1	88*	-45	44*	4	88*	4
Cc1[nH]nc2c1C(c1ccc(-c3ccccc3C#N)o1)C(C#N)=C(N)O2 (stereo not drawn)	-6	-19	-2	27	6	-6
O=C(CSc1nc2ccccc2c(=O)n1-c1ccc(SC(F)F)cc1)Nc1ccc(N2CCOCC2)cc1	66*	-66*	-3	38	6	4
CSc1ccc(CN(C)C(=O)c2cccc(S(=O)(=O)N3CCN(Cc4ccccc4)CC3)c2)cc1	13	2	7	12	11	9
O=C(c1ccc(Br)cc1)c1cc([N+](=O)[O-])ccc1N1CCOCC1	25	-39	8	48	41	20
COc1ccc(S(=O)(=O)NCc2ccco2)c2ccccc12	1	-16	23*	7	28	-13
COCCN(CCOC)Cc1c(O)ccc2c1O/C(=C\c1ccc(C)o1)C2=O	3	6	22	20	23	2
Cc1cc(N=Nc2ccccc2)cc(C)c1NC(=O)C(F)(F)F	-7	4	2	/	-225	-284
Nc1c(C(=O)Nc2ccccc2)c2nc3ccccc3nc2n1-c1ccc(O)cc1	-39	17	23*	32	16	-26
C#CCOCCOCCOCCNc1nc(N2CCN(C(=O)CCCCCCCCCCNC(=O)[C@H]([C@@H](C)CC)n3cc(CCCCCN)nn3)CC2)nc(N2CCN(C(=O)CCCCCCCCCCNC(=O)[C@H]([C@@H](C)CC)n3cc(CCCCN=C(N)N)nn3)CC2)n1	-46	13	59*	-20	71*	-4
Cc1nc2c(=O)[nH]c(=S)[nH]c2[nH]c1=O	1	-7	-6	/	-6	15
CN(C)c1ccc(Sc2ccc3nc(N)nc(N)c3c2)cc1	24	-31	11	/	105*	-4
COc1ccc(C(=O)CC(=O)c2ccccc2)cc1	-6	10	-10	8	-344	-362
C[C@@H]1O[C@@H](OC[C@@H]2O[C@H](Oc3c(-c4ccc(O)cc4)oc4cc(O)cc(O)c4c3=O)[C@@H](O)[C@H](O)[C@H]2O)[C@H](O)[C@H](O)[C@H]1O	-10	3	-1	21	-19	8
COc1ccc(C(=O)NC(CCSC)C(=O)N2CCCCCC2)cc1 (stereo not drawn)	-5	0	0	9	25	8
